Compound activity: PubChem BioAssay, Sanford-Burnham Center for Chemical Genomics
Rows were chosen to be rich in hits. Some 2.6% of all compounds tested hit in one or more screens of this group.
eIF4H inh: human eIF4H binding inhibitors, primary screen, translation initiation inhibitor project, biochemical, uHTS, fluorescence polarization; AID 2012, 2009; 290,000 compounds, 0.94% hits; eIF4H fluorescence polarization binding assay; inhibition, % at 35 µM;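 note: calls also rest on retests at 20 µM and on dose response follow-up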
PABP polyA inh: PABP poly(A) RNA binding inhibitors, primary screen, biochemical, fluorescence polarization, uHTS. calls only at 35 µM. 290,000 compounds, 1% hits;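 note: calls also rest on retests at 20 µM and on dose response follow-up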
PHOSPHO1 inh: PubChem AID 1565 | recombinant PHOSPHO1, absorbance phosphatase assay | 290,000 compounds, 1.1% hits | Phosphoethanolamine/phosphocholine phosphatase (Homo sapiens), Q8TCT1 | inhibition, % at 13.3 µM; in the data active = inhibition above about 60%
MLLE-PAM2 inh: inhibitors of PABP1 MLLE–PAM2 peptide binding, primary screen, biochemical, fluorescence polarization, FITC-PAM2, GST-MLLE. Polyadenylate-binding protein 1 (Homo sapiens), P11940. inhibition, % at 20 µM. 360,000 compounds, 0.36% hits. AID 588489, 2011; in the data active = inhibition above about 35%, passing the limit was not always enough
APOBEC3A inh: APOBEC3A ssDNA deaminase inhibitors, primary screen, selectivity assay for APOBEC3G inhibitor project, biochemical, FAM/TAMRA oligo cleavage fluorescence; inhibition, % at 20 µM; recombinant A3A, FAM/TAMRA ssDNA deamination fluorescence; AID 493011, 2011; 330,000 compounds, 0.41% hits;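 active = at least 40% inhibition at 20 µM here, with at most 30% in a related deaminase screen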
A3G deaminase: APOBEC3G DNA deaminase inhibitors, primary screen, biochemical, fluorescence, single-stranded DNA substrate, uHTS; DNA dC->dU-editing enzyme APOBEC-3G (Homo sapiens), Q9HC16; inhibition, % at 20 µM; 330,000 compounds, 0.28% hits; recombinant A3G, ssDNA deamination FAM/TAMRA fluorescence;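 active = inhibition of at least 40% at 20 µM, with no more than 30% in the related APOBEC3A deaminase screen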
Target sequence (Q9HC16 whole entry, looked up): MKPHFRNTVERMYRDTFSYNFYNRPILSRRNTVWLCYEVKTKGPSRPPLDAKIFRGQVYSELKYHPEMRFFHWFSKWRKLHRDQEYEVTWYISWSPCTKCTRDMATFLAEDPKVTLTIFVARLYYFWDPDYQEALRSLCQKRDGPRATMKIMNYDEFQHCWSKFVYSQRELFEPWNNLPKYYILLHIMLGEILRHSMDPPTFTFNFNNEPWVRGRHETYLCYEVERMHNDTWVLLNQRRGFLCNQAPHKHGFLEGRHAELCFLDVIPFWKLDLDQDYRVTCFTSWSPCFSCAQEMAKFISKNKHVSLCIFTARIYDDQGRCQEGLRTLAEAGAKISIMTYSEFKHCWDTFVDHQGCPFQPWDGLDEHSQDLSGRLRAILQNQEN
APOBEC3A confirm: APOBEC3A deaminase inhibitors, retest, confirmation, selectivity assay for APOBEC3G inhibitor project, biochemical, single concentration, fluorescence readout | shares compounds with APOBEC3A inh | recombinant A3A, ssDNA deaminase UDG fluorescence assay | inhibition, % at 20 µM | 1,400 compounds, 63% hits;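 active = inhibition reaching a set limit, 80% of the first screen's cutoff, at 20 µM in any replicate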
UDG ctr A3A: E. coli UDG inhibitors, confirmation, counter-screen for APOBEC3A inhibitor project, biochemical, single concentration, fluorescence, FAM/TAMRA oligo; inhibition, % at 20 µM; shares compounds with APOBEC3A inh; UDG counterscreen, FAM/TAMRA uracil oligo fluorescence; AID 504714, 2011; 1,000 tested, under 10 active
Large screens that a line does not name were inactive (follow-up assays come after a bar, where shown). Unless noted, the rule behind the calls is not given here.

O=C1CN2NC(=S)N(c3ccccc3)C2=CN1c1ccc(Cl)cc1	none
CC(C)C(NC(=O)c1ccccc1F)C(=O)NCc1ccc(F)cc1 (centres undefined)	APOBEC3A inh 40 | APOBEC3A confirm inactive
CCCN(CCC)C1=CC(=[N+]2CCCC2)CC(C)(C)C1	APOBEC3A inh 59.9 | APOBEC3A confirm inactive
C[C@]12CC(O)C3C(CCC4=CC(=O)CC[C@@]43C)C1CCC2c1csc(-c2ccccc2)n1 (some centres undefined)	none
COCCN1Cc2cccc(C(=O)NCc3ccccc3OC)c2C1=O	APOBEC3A inh 95.8 | APOBEC3A confirm inactive | UDG ctr A3A inactive
CCC(C)[C@H](NC(=O)N1CC(=O)Nc2ccccc21)C(=O)N[C@H](C(=O)O)c1ccccc1 (some centres undefined)	none (no result: eIF4H inh, PABP polyA inh)
COC(=O)C1=C(C)NC(=O)/C1=C\c1cc(C)n(-c2ccccc2)c1C	none
CN1CCN(CC(=O)Nc2sc3c(c2C(=O)Nc2ccccc2)CCCC3)CC1	PABP polyA inh active, APOBEC3A inh 57 | APOBEC3A confirm 43 | UDG ctr A3A inactive
COc1ccc([C@@H]2CC=C(C(=O)O)[C@H](c3ccccc3)N2S(=O)(=O)c2ccccc2C)cc1	none (no result: eIF4H inh, PABP polyA inh, PHOSPHO1 inh)
O=C(Nc1ccc2c(c1)CCC2)C1COc2ccccc2O1 (centres undefined)	none
Cc1cc(C(=O)NCc2ccc(C(=O)O)o2)c(C)o1	PABP polyA inh active, APOBEC3A inh 46.7 | APOBEC3A confirm 48.0 | UDG ctr A3A inactive
CC1(OC(=O)C2CCCC2)C(=O)C=C2C=C3CCCCN3C=C2C1=O (centres undefined)	eIF4H inh inconclusive, PABP polyA inh inconclusive, APOBEC3A inh 44 | APOBEC3A confirm 23 | UDG ctr A3A inactive
Cc1ccc(N2CCN(C(=O)c3cc(C(=O)c4ccccc4C)c[nH]3)CC2)c(C)c1	none
Cc1ccc(/C=N/n2c(COc3ccccc3)n[nH]c2=S)cc1	none
O=C1CN=C(Nc2ccccc2Cl)N1Cc1ccc2c(c1)OCO2	APOBEC3A inh 96 | APOBEC3A confirm inactive | UDG ctr A3A inactive
Cc1ccccc1N1CCN(C2CCCN(C(=O)CCN3CCCO3)C2)CC1 (centres undefined)	none
Cn1c(N)c(C(=O)COC(=O)COc2ccc(C#N)cc2)c(=O)n(C)c1=O	APOBEC3A inh 92 | APOBEC3A confirm inactive | UDG ctr A3A inactive
Cc1ccc(S(=O)(=O)N2CCC(C(=O)Nc3ccc(N4CCOCC4)cc3)CC2)cc1C	APOBEC3A inh 43 (no result: eIF4H inh, PABP polyA inh, PHOSPHO1 inh) | APOBEC3A confirm inactive
CCC(C)N(C(=O)COC(=O)CNC(=O)c1sc2ccccc2c1Cl)C1CCS(=O)(=O)C1 (centres undefined)	none
CC1=CC(C)(C)[N+](C)(C)c2ccc(C)cc21	PABP polyA inh active, APOBEC3A inh 45 | APOBEC3A confirm 71 | UDG ctr A3A inactive
CC[n+]1ccc(/C=C2\Sc3ccccc3N2CCCS(=O)(=O)[O-])c2ccccc21	PABP polyA inh active, APOBEC3A inh 83 | APOBEC3A confirm 92 | UDG ctr A3A inactive
O=C(NCc1ccc2c(c1)OCO2)c1cc(-n2cnnc2)ccc1Cl	APOBEC3A inh 57.2 | APOBEC3A confirm 71.9 | UDG ctr A3A inactive
CC1(C)CC(N2CCCCC2)=CC(=[N+]2CCCCC2)C1	APOBEC3A inh 59.7 | APOBEC3A confirm 69.1 | UDG ctr A3A inactive
C[n+]1cnc(-c2ccccc2)cc1-c1ccccc1	APOBEC3A inh 45.0 | APOBEC3A confirm 62.3 | UDG ctr A3A inactive
COC(=O)c1cc(NC(=O)Cc2cccs2)cc(C(=O)OC)c1	APOBEC3A inh 64.0 | APOBEC3A confirm 48.0
O=C(Nc1ccccc1)Nc1ccc(C(=O)N2CCOCC2)cc1	none
Cn1c(O)c(C=Nc2ccc(Cc3ccncc3)cc2)c(=O)n(C)c1=O	none (no result: MLLE-PAM2 inh, APOBEC3A inh, A3G deaminase)
CC(C)(C)C1CCC(OC(=O)CN2CCCCC2)CC1 (centres undefined)	none
O=C(c1cc([N+](=O)[O-])ccc1N1CCOCC1)N1CCN(c2ccc([N+](=O)[O-])cc2)CC1	APOBEC3A inh 56 (no result: eIF4H inh, PABP polyA inh, PHOSPHO1 inh) | APOBEC3A confirm inactive
CC[N+](C)(CC)CC(=O)OCC1C(C)C=C(C)CC1C (centres undefined)	APOBEC3A inh 73 | APOBEC3A confirm 82 | UDG ctr A3A inactive
O=C1OC(c2ccc3c(c2)OCO3)=N/C1=C\c1ccc(C(=O)O)cc1	eIF4H inh 55, APOBEC3A inh 40 | APOBEC3A confirm 32 | UDG ctr A3A inactive
CC(C)(C)N=Cc1c(O)ccc2oc3c(c12)CCCC3	PABP polyA inh inconclusive
COc1ccc(S(=O)(=O)NCCN2CCOCC2)cc1Br	none (no result: PHOSPHO1 inh)
CC(=O)Nc1nc2c(ccc3ccccc32)s1	APOBEC3A inh 49 (no result: PHOSPHO1 inh) | APOBEC3A confirm inactive
O=C(NCc1ccco1)c1cccc(S(=O)(=O)N2CCCC2)c1	none
COc1cccc(NC(=O)CSc2nc3scc(C)c3c(=O)[nH]2)c1	none
Cc1ccc(Nc2ccc(N3CCN(c4ccc([N+](=O)[O-])cc4)CC3)nn2)cc1	none
COc1cccc(CSc2nnc(-c3ccncc3)n2N)c1	none
Cc1cc(C)n2c(SCC(=O)Nc3cc(S(=O)(=O)N(C)C)ccc3C)nnc2n1	APOBEC3A inh 40 (no result: eIF4H inh, PABP polyA inh, PHOSPHO1 inh) | APOBEC3A confirm inactive
COc1ccc(/C=C2\C(=O)ON=C2c2ccccc2)cc1	none
Cc1cc(C(=O)CSc2nnnn2C)c(C)n1-c1ccc2c(c1)OCCO2	none
COc1ccc(-c2nnc(SCC(=O)NC(=O)NCc3ccccc3)o2)cc1	none
COc1ccc2cc(C(=O)NCc3ccco3)c(=O)oc2c1	none
Cn1c(=O)c2[nH]c(CCc3ccncc3)nc2n(C)c1=O	none (no result: eIF4H inh, PABP polyA inh, PHOSPHO1 inh, APOBEC3A inh, A3G deaminase)
Cc1nc2nc(-c3cccs3)[nH]c2cc1Br	none (no result: eIF4H inh, PABP polyA inh, PHOSPHO1 inh)
COC(=O)c1ccc(NC(=O)C2CCN(C(=O)Nc3ccccc3)CC2)cc1	APOBEC3A inh 59.2 (no result: eIF4H inh, PABP polyA inh, PHOSPHO1 inh) | APOBEC3A confirm inactive
CCc1ccc(NC(=O)Cn2cnc3c(=O)n(C)c(=O)n(C)c32)cc1	none
C#CCOCCOCCOCCNc1nc(N2CCOCC2)nc(N2CCN(C(=O)[C@H](C)n3cc(CCC(=O)O)nn3)CC2)n1	none (no result: eIF4H inh, PABP polyA inh, PHOSPHO1 inh, APOBEC3A inh, A3G deaminase)
O=C(Nc1nc2ccccc2s1)C1CCN(S(=O)(=O)c2cc([N+](=O)[O-])ccc2Cl)CC1	APOBEC3A inh 80 | APOBEC3A confirm 40
O=C(O)c1ccc(-c2cccc([N+](=O)[O-])c2)o1	none
